This is part of a sample that, as a whole, favours compounds with a hit. Of some 83,000 tested, about 20% had one in any assay.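 How to read the values: 0–100, growth inhibition (40 = 60% inhibited); 0, no net growth; -100 to 0, cell death (-40 = 40% of starting cells died; -100 = all dead).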 Values without a mark were called inactive. The source made the active and inactive calls. The calls were made as follows: active = growth percent below 10; inactive = the rest.
Experiments:
Experiment in all cases: NCI-60 one-dose screen, 48 h (100 = growth as untreated, 0 = no growth, -100 = all killed)
[1] = test system: NCI-H23 lung; conditions: 10 µM unless noted
[2] = test system: NCI-H226 lung; conditions: 10 µM unless noted
[3] = test system: NCI-H322M lung; conditions: 10 µM unless noted
[4] = test system: HOP-62 NSCLC; conditions: 10 µM unless noted
[5] = test system: NCI-H460 lung; conditions: 10 µM unless noted
[6] = test system: HOP-92 NSCLC; conditions: 10 µM unless noted
[7] = test system: NCI-H522 lung; conditions: 10 µM unless noted
[8] = test system: 786-0 renal; conditions: 10 µM unless noted
[9] = test system: COLO 205 colon; conditions: 10 µM unless noted
[10] = test system: DU-145 prostate; conditions: 10 µM unless noted
[11] = test system: K-562 leukemia; conditions: 10 µM unless noted
[12] = test system: MALME-3M melanoma; conditions: 10 µM unless noted
[13] = test system: MDA-MB-231 breast; conditions: 10 µM unless noted
[14] = test system: RXF 393 renal; conditions: 10 µM unless noted
[15] = test system: SF-268 CNS; conditions: 10 µM unless noted
[16] = test system: SF-295 CNS; conditions: 10 µM unless noted
[17] = test system: SF-539 CNS; conditions: 10 µM unless noted
[18] = test system: UACC-257 melanoma; conditions: 10 µM
[19] = test system: M14 melanoma; conditions: 10 µM unless noted

SMILES	growth [1] [%]	growth [2] [%]	growth [3] [%]	growth [4] [%]	growth [5] [%]	growth [6]	growth [7] [%]	growth [8] [%]	growth [9] [%]	growth [10]	growth [11]	growth [12] [%]	growth [13] [%]	growth [14]	growth [15] [%]	growth [16] [%]	growth [17]	growth [18] [%]	growth [19] [%]
CCC1CCc2nc3sc(C(=O)Nc4ccccc4F)c(N)c3cc2C1 (centres undefined)	78.2	89.8	92.8	76.4	75.4	58.3%	71.9	91.4	64.2	55.8%	37.8%	48.7	69.9	79.6%	61.5	46.6	75%	57.5	44.4
COc1ccc(NC(=O)CSc2nc3ccccc3c(=O)n2Cc2cc(OC)c(OC)c(OC)c2)cc1	92.5	88.3	94.5	91.4	101	58.8%	66.7	92.5	107	95.6%	79.8%	88.2	73.8	82.9%	85.1	106	79%	94.3	99.4
CCCCC(N)(C(=O)O)C1CCCC1 (centres undefined)	106	101	101	112	107	102%	102	96	123	122%		127	105	106%	107	98.8	96.7%	87.2	107
COc1cc2c(cc1OC)C1(C)N(CC2)C(=O)OC1(C)C (centres undefined)	110	92.8	101	111	101	101%	100	102	120	112%	-78.1% (active)	122	115	99%	103	103	106%	95.6	101
Cc1ccc(C2=NN(c3ccc(S(=O)(=O)NC(=O)NCc4ccccc4)cc3)C(c3ccc(N(C)C)cc3)C2)c(C)c1 (centres undefined)	49.4	77.7	56.3	74.9	31.3	82.3%	49.7	68.5	62.1	82.7%	49.6%	87	75.7	53%	50.8	52.7	37.6%	60.3	27.3
COc1ccc(/C=C/C(=O)c2ccc(B(O)O)cc2)cc1O	88	92.5	96.3	89.8	73.2	52.4%	85.6	84.9	101	75.6%	24.6%		90.8	81.4%	81.6	98.5	71.3%	94.3	74.1
Cc1nc(Nc2cccnc2)sc1C(=O)/C=C/c1ccc(F)cc1	82.3	55.7	47.9	30.4	59.8	88.6%	52	13.8		9.5% (active)	11.4%	88.1	89.2	18.1%	42.1	42.4	18.2%	73.5	25.5
Cc1cc(C)c(NC(=O)c2sc3nc4c(cc3c2N)CN(Cc2ccccc2)CC4)c(C)c1	55.2	49.5	39.3	33.7	10.8	37.7%	13.5	39	12.3	27.6%	9.63% (active)		44	26.1%	36.5	21.9	8.37% (active)	48	40.2
CCOc1ccc(/C=C/C=N/NC(N)=S)cc1	78.7	119	91.7	106	96	89.3%	37.3	56	84.5	92.9%	56%	82	66.6	-0.439% (active)	92.1	96.7	74.3%		95.7
COC(=O)[C@H]1[C@H](OC)[C@@H](OC(=O)/C=C/c2ccncc2)CC2CN3CCc4c([nH]c5cc(OC)ccc45)[C@@H]3C[C@@H]21 (some centres undefined)	97	73.7	78.4	78.5	92.5	1.2% (active)	72	83.5	79.2	80%	57.3%		62.2	72.7%	80.3	90.4	91%	62.3	78.4

From PubChem BioAssay (NCI)
